Bioassay records (PubChem BioAssay)
Sampled rows, rich in hits. Any-hit rate of the full collection: about 18%.
DT40 TDP1 CPT: qHTS for Inhibitors of human tyrosyl-DNA phosphodiesterase 1 (TDP1): qHTS in cells in presence of CPT | chicken DT40 Tdp1-/-;hTDP1 cells + 20 nM CPT, ATP luminescence, 48 h | Potency, µM (doses to about 46.2 µM), for the others: at the highest dose activity change, negative = growth inhibition, actives largely listed as inhibitors | actives 12% (n = 420,000) | AID 686979, 2013; note: potency is the fitted concentration of half-maximal effect; nearly all actives have a fitted effect of over 55% in size
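Chicken DT40 Tdp1-/- cells complemented with human TDP1, 400 cells/well, exposed to compounds plus 20 nM camptothecin for at least 48 h at 37 C; viability read as ATP content by CellTiter-Glo luminescence.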
IL-1B inflam inh: qHTS for Inhibitors of Inflammasome Signaling: IL-1-beta AlphaLISA Primary Screen; actives 4.7% (n = 360,000); activity change, % at 57.5 µM; AID 743279, 2014; THP-1 LPS/ATP IL-1B secretion, AlphaLISA, 16 h; stronger effect = lower value; in the data active = activity change below about -50%; inconclusive = mostly about -30% to -49%
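Secreted IL-1B measured by AlphaLISA bead assay after 16 h compound exposure of THP-1 cells; compounds (final up to 57.5 uM) added 1 h before LPS (250 ng/mL) and ATP (1.25 mM) stimulation; lower signal means less secretion.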
VP16 counter: VP16 counterscreen qHTS for inhibitors of ROR gamma transcriptional activity; Drosophila S2 Gal4-VP16 UAS-luciferase, luminescence, 20 h; Potency, µM (doses to about 53.6 µM), without a hit: at the top dose activity, negative = inhibition, hits mostly inhibitors; actives 3.5% (n = 310,000); AID 2546, 2010;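 note: Gal4-VP16 expression switched on by copper sulfate through the metallothionein promoter; potency is the fitted concentration of half-maximal effect; nearly all actives have a fitted effect of over 50% in size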
LDHA block: qHTS assay for inhibitors of human lactate dehydrogenase | activity change, % (values are at about 110 or 230 µM) | L-lactate dehydrogenase A chain (Homo sapiens), P00338 | purified LDHA, NADH/diaphorase-resazurin fluorescence; stronger effect = lower value | actives 0.15% (n = 480,000); in the data active = activity change below about -30%; inconclusive = mostly about -25% to -30%;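 note: plate controls were DMSO wells for no effect and wells without enzyme for full effect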
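Human LDH5 (2 nM) was incubated with 0.06 mM NADH and 0.2 mM pyruvate for 5 min at room temperature in Tris pH 7.4. Remaining NADH was coupled through diaphorase/resazurin, and resorufin fluorescence was read at 0 and 20 min.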
TDP1 cell noCPT: qHTS for Inhibitors of human tyrosyl-DNA phosphodiesterase 1 (TDP1): qHTS in cells in absence of CPT. DT40 Tdp1-/- hTDP1 cells, no CPT, ATP luminescence, 48 h. AID 686978, 2013. Potency, µM (titrated, usually from 46.2 µM), for inactives: at the top dose activity change, negative = growth inhibition, hits mostly inhibitors. actives 15% (n = 420,000); note: potency is the fitted concentration of half-maximal effect; nearly all actives have a fitted effect of over 55% in size
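Cells were dispensed at 400 per well, compounds added by pin tool, plates incubated ≥48 hr at 37 °C, then CellTiter-Glo added for 30 min at room temperature before luminescence reading. Line: DT40 Tdp1-/- complemented with hTDP1; camptothecin omitted.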
RORgamma inh: qHTS for inhibitors of ROR gamma transcriptional activity; Nuclear receptor ROR-gamma (Mus musculus), P51450; Drosophila S2 Gal4-RORgamma UAS-luciferase reporter, 20 h; Potency, µM (series often up to 53.6 µM), without a hit: top-dose activity change, negative = inhibition, hits mostly inhibitors; actives 5.4% (n = 310,000); note: potency is the fitted concentration of half-maximal effect; nearly all actives have a fitted effect of over 60% in size
Target sequence (P51450 whole entry, looked up, the tested form may be a part): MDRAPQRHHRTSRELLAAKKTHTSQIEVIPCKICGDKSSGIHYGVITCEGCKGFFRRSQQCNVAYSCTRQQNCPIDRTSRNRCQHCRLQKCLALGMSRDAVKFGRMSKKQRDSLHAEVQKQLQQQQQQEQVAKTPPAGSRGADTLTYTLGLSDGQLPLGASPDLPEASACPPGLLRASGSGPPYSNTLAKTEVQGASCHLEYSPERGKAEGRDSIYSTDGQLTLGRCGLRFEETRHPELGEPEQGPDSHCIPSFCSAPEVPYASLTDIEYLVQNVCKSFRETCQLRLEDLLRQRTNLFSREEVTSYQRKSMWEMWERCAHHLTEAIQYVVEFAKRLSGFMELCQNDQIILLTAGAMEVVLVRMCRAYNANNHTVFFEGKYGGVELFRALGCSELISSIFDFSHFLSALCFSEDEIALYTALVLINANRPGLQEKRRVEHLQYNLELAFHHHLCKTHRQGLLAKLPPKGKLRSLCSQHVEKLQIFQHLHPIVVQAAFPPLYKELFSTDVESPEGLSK
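Drosophila S2 cells stably expressing Gal4-DBD/mouse RORγ fusion under metallothionein promoter plus UAS-luciferase; compound 1 h, then 700 uM CuSO4 induction for 20 h at ambient temperature; inhibition read as reduced luminescence.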
An asterisk follows results filed as active; ? = inconclusive; . = no result given. Unless noted, calls come from the whole dose curve; as a rule, active = well fitted curve in the direction sought with a large enough effect; inconclusive = small, poorly fitted or top-dose-only effect, or another doubt; inactive = no such curve, though single readings can be large; an effect the other way counts as inactive or inconclusive. Unless noted, % is set by controls: 0 for no effect and ±100 for the full control effect.

SMILES	DT40 TDP1 CPT	IL-1B inflam inh	VP16 counter	LDHA block	TDP1 cell noCPT	RORgamma inh
Cc1nc2cc(NC(=O)c3ccc(C)c(F)c3)ccc2o1	.	.	.	0	.	.
Fc1ccc(/C=C2\CCCC3=C2N=C2SC=C(c4ccccc4)N2C3c2ccc(F)cc2)cc1 (configuration not stated)	.	.	.	0	.	.
COCCn1ccc2c(OCC(=O)Nc3cccc(OC)c3)cccc2c1=O	?	.	.	-5	15µM*	.
Cc1cccc(-c2cc(Nc3cccc(C(=O)N(C)Cc4ccccc4)c3)ncn2)c1	.	.	.	-8	.	.
CC(NCC(O)c1ccc([N+](=O)[O-])cc1)C12CC3CC(CC(C3)C1)C2 (configuration not stated)	?	-85*	?	-3	?	-6%
CCC(C)NCCCCOc1cc(C)cc(C(C)C)c1 (configuration not stated)	?	-12	2%	-14	18µM*	-7%
CCOC(=O)c1nc(Nc2ccccc2CC)c2ccccc2n1	?	-2	-5%	-1	18µM*	19%
c1ccc(Cc2c(-c3ccccc3)nc3c4ccccc4ccn23)cc1	?	40	.	-3	?	.
CCCCOC(=O)C1=C(C)Nc2nnnn2C1c1ccccc1Cl (configuration not stated)	?	8	?	-6	13µM*	-11%
Cn1c(SCC(=O)Nc2c(F)c(F)cc(F)c2F)nc2c(=O)[nH]cnc21	.	.	.	-4	.	.
O=C(COc1ccc(Br)cc1CNCCCN1CCOCC1)Nc1ccccc1	16µM*	-70*	-13%	4	21µM*	5%
CCCS(=O)(=O)N1CCCN(c2ccc(=O)n(-c3ccc(C)c(C)c3)n2)CC1	.	.	.	-13	.	.
Cc1cccc(/C=N/n2c(C3CCCCC3)n[nH]c2=S)c1	-30%	6	7.1µM*	-10	-26%	3.2µM*
CC(C)(C)OC(=O)N1CCCN(C(c2cc3ccccc3o2)c2nnnn2C(C)(C)C)CC1 (configuration not stated)	?	-5	.	3	?	.
O=C(Nc1ncc2c(n1)CC(c1cccs1)CC2=O)c1ccc(F)cc1 (configuration not stated)	.	.	.	3	.	.
Cn1c(=O)[nH]c2c(nc(-c3ccc(Cl)cc3)n2CCc2ccccc2)c1=O	.	.	.	6	.	.
O=[N+]([O-])c1ccccc1/C=N/OCc1ccc(Br)cc1	.	.	.	-2	.	.
CCOc1ccc(/C=N/Nc2ccccc2)cc1	?	23	-10%	2	15µM*	25%
O=C(CCc1c[nH]c2ccccc12)N1CCCC1c1ccc(F)cc1 (configuration not stated)	.	.	.	6	.	.
C/C=C/c1ccc(OCC(=O)Nc2cc(OC)c(OC)c(OC)c2)c(OC)c1	13µM*	-11	-21%	2	12µM*	41%
O=C(CN1CCCN(S(=O)(=O)c2ccc(F)cc2)CC1)Nc1cccc(F)c1	?	-8	-13%	2	?	?
COc1ccccc1C(=O)NNC(=O)c1nn(Cc2ccccc2)c(=O)c2ccccc12	21µM*	44	?	-9	?	6.3µM*
CC(=O)Nc1ccc(S(=O)(=O)N2CCC(NC(=O)CC(C)(C)C)CC2)cc1	.	.	.	2	.	.
CCOc1cc2[nH]c(=S)n(CCCOC)c(=O)c2cc1OCC	-6%	4	?	-11	?	11µM*
CCOc1cc2[nH]c(=S)n(CCN3CCC(C)CC3)c(=O)c2cc1OCC	-25%	-2	-3%	0	-35%	-19%
SMILES	DT40 TDP1 CPT	IL-1B inflam inh	VP16 counter	LDHA block	TDP1 cell noCPT	RORgamma inh
O=C(CCc1ncc(-c2ccc(F)cc2)o1)N1CCC(n2cccc2)CC1	.	.	.	7	.	.
O=C(O)CSc1ccc(F)c(F)c1	.	.	.	3	.	.
Cc1cccc(C(=O)O)c1NC(=O)c1ccco1	.	.	.	-8	.	.
CCc1cccc2c(C(=O)COC(=O)c3ccc(C)s3)c[nH]c12	.	.	.	-9	.	.
CN(C)C(=O)c1c(NC(=O)c2ccco2)sc2c1CCCCC2	?	17	-1%	1	-5%	34%
O=C(Cn1nnc(-c2ccccc2)c1COc1ccc2ccccc2c1)NCC1CC1	18µM*	-9	.	-3	?	.
O=C(C1CCC(CNS(=O)(=O)c2cccc3cccnc23)CC1)N1CCc2ccccc21 (configuration not stated)	?	-8	-14%	-5	18µM*	12%
O=C(N[C@@H](Cc1ccccc1)C(=O)N1CCC2(CC1)NCCc1[nH]cnc12)c1cccc(Br)c1	10µM*	?	-11%	-24	6.5µM*	5%
CCc1nc2c(OCC(=O)C(C)(C)C)cccn2c1N(C)C(=O)c1ccc(C)cc1	?	-18	.	-14	?	.
COc1ccc(NC(=O)c2c(C)oc3ccc(O)c(CN4CCN(C)CC4)c23)cc1Cl	16µM*	.	.	-1	18µM*	.
Cc1cccc(-c2cc3nc(C)c(C)c(NCCCn4ccnc4)n3n2)c1	?	.	-6%	-11	15µM*	2%
O=C(CCn1nc(-c2ccc(Cl)cc2)c2ccccc2c1=O)Nc1ccc(Cl)cc1	.	.	.	-5	.	.
COc1ccc(S(=O)(=O)Nc2ccc3c(c2)N(C(C)=O)CCC3)cc1F	15µM*	.	.	-5	18µM*	.
COc1ccc(-n2c(-c3ccco3)nc3c(cnn3-c3ccccc3C)c2=O)cc1	?	33	-1%	8	23µM*	33%
Cc1cc(NCCCn2ccnc2)n2nc(-c3ccc(F)cc3)cc2n1	-19%	-61*	-10%	-5	-25%	-26%
CCOC(=O)C1(Cc2ccccc2C)CCCN(C(=O)CSC)C1 (configuration not stated)	?	12	.	0	?	.
